Columns and labels:
Test in all cases: universal protein binding microarray (PBM); transcription factors of Arabidopsis thaliana; high values mean tight binding
Details in all cases: protein: recombinant; tags: GST; chain copies: 2; dsDNA, one strand shown
[1] = molecular target: T1, GST-ANAC092(1-176) (Arabidopsis thaliana, UniProt Q9FKA0 1-176)
T1 sequence: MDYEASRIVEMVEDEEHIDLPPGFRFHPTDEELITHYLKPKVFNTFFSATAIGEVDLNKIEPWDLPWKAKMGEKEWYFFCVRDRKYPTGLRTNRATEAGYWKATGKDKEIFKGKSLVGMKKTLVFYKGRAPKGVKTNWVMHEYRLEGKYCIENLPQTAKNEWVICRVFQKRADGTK
Outline: (§1)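 Binding is expressed as the normalised enrichment score (E-score). Proteins carrying a GST tag, whether NAC-domain, full-length or DNA-binding-domain forms, were induced in cells, and zinc acetate was added for zinc-finger proteins. After purification on glutathione–Sepharose 4B and quantification by A280 or anti-GST western blot, each was applied in duplicate at 200 to 500 nM final to custom all-10-mer Agilent 4 × 180K arrays made double-stranded by primer extension. Gapped and ungapped 8-mers were scored.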

[2] = molecular target: T2, GST-ANAC019 NAC domain (Arabidopsis thaliana, UniProt Q9C932 14-162)
T2 sequence: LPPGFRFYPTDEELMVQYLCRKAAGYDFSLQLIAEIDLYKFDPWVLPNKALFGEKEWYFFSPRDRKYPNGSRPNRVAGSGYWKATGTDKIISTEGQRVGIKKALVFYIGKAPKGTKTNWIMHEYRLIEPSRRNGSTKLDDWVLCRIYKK
Outline: as §1

[3] = molecular target: T3, GST-ANAC055(1-171) (Arabidopsis thaliana, UniProt Q9LDY8 1-171)
T3 sequence: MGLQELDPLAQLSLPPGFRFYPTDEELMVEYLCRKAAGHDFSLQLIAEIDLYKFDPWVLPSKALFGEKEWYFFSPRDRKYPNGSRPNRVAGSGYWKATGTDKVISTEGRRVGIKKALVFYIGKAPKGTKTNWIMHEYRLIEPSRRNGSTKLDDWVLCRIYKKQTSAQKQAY
Outline: as §1

[4] = molecular target: T4, GST-ATAF1 NAC domain (Arabidopsis thaliana, UniProt Q39013 7-158)
T4 sequence: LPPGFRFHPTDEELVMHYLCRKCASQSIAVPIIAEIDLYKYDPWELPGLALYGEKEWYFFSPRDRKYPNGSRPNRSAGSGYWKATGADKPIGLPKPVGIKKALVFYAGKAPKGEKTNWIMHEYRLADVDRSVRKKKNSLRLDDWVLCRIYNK
Outline: as §1

[5] = molecular target: T5, GST-ANAC092(1-285) full length (Arabidopsis thaliana, UniProt Q9FKA0 1-285)
T5 sequence: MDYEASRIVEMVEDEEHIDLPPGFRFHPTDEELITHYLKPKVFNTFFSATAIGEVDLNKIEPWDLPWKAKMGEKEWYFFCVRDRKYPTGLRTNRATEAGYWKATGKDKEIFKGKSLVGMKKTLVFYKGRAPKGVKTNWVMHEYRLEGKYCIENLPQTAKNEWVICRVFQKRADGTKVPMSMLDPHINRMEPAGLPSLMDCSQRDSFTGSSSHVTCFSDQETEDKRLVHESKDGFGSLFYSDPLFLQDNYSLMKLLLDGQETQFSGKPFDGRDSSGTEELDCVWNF
Outline: as §1

[6] = molecular target: T6, GST-NAP(1-166) (Arabidopsis thaliana, UniProt O49255 1-166)
T6 sequence: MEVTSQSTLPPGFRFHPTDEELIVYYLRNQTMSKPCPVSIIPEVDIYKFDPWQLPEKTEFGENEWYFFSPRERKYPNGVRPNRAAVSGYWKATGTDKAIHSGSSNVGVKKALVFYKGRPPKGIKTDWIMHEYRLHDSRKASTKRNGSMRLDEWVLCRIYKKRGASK
Outline: as §1

[7] = molecular target: T7, GST-NST2(1-184) (Arabidopsis thaliana, UniProt Q9M274 1-184)
T7 sequence: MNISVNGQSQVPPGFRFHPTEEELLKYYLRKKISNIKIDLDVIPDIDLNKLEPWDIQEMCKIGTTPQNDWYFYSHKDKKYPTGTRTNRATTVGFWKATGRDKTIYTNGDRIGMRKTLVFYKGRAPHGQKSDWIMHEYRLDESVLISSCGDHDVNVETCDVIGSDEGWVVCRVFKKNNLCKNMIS
Outline: as §1

[8] = molecular target: T8, GST-NTL8 NAC domain (Arabidopsis thaliana, UniProt Q9XIN7 14-156)
T8 sequence: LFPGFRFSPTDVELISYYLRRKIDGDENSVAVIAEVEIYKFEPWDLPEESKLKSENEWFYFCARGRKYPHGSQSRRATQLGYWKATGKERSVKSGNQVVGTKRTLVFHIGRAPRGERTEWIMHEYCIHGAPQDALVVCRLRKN
Outline: as §1

[9] = molecular target: T9, GST-SND1(1-203) (Arabidopsis thaliana, UniProt Q9LPI7 1-203)
T9 sequence: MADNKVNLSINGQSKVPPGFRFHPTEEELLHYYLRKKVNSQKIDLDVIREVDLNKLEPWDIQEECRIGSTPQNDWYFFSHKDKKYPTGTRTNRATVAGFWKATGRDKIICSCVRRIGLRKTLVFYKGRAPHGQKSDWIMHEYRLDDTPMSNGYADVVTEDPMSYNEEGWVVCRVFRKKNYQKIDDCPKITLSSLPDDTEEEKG
Outline: as §1

[10] = molecular target: T10, GST-VND3 NAC domain (Arabidopsis thaliana, UniProt Q9FH59 12-162)
T10 sequence: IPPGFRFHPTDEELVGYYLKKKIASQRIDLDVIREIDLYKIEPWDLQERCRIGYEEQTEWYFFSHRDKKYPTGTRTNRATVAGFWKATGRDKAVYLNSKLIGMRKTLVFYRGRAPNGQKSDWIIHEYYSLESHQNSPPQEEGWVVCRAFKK
Outline: as §1

[11] = molecular target: T11, GST-VND7 NAC domain (Arabidopsis thaliana, UniProt Q9C8W9 9-158)
T11 sequence: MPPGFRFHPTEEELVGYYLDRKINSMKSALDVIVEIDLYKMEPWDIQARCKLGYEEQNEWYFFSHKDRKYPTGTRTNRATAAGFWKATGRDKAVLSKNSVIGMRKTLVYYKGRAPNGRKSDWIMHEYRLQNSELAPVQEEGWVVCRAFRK
Outline: as §1

Sequence	binding signal [1]	binding signal [2]	binding signal [3]	binding signal [4]	binding signal [5]	binding signal [6]	binding signal [7]	binding signal [8]	binding signal [9]	binding signal [10]	binding signal [11]
CACGACAC	0.321 E-score	0.41 E-score	0.372 E-score	0.338 E-score	0.355 E-score	0.343 E-score	0.134 E-score	0.0614 E-score	0.0543 E-score	0.299 E-score	0.348 E-score
CACGGCAG	0.39 E-score	0.457 E-score	0.403 E-score	0.307 E-score	0.426 E-score	0.227 E-score	0.0722 E-score		0.11 E-score	0.412 E-score	0.384 E-score
CACGGCAC	0.462 E-score	0.484 E-score	0.484 E-score	0.432 E-score	0.474 E-score	0.478 E-score	0.292 E-score		0.203 E-score	0.458 E-score	0.485 E-score
GCACGGAA	0.388 E-score	0.472 E-score	0.457 E-score	0.357 E-score	0.413 E-score	0.437 E-score	0.2 E-score	0.193 E-score	0.156 E-score	0.402 E-score	0.453 E-score

Reference: article PMC4081100, “A DNA-binding-site landscape and regulatory network analysis for NAC transcription factors in Arabidopsis thaliana”
